What all share (assay): NCI-60 one-dose screen, 48 h (100 = growth as untreated, 0 = no growth, -100 = all killed)
What all share (conditions): 10 µM unless noted

Test [1] relates to NCI-H23 lung.
Test [2] concerns NCI-H226 lung.
The subject of test [3] is NCI-H322M lung.
Test [4] deals with HOP-62 NSCLC.
Test [5] deals with NCI-H460 lung.
The test system of test [6] is HOP-92 NSCLC.
Test [7] deals with NCI-H522 lung.
The test system of test [8] is A549/ATCC NSCLC.
In test [9] the test system is 786-0 renal.
The subject of test [10] is COLO 205 colon.
The subject of test [11] is DU-145 prostate.
The subject of test [12] is K-562 leukemia.
For test [13], the system named is MALME-3M melanoma.
Test [14] concerns MDA-MB-231 breast.
Test [15] relates to RXF 393 renal.
Test [16] relates to SF-268 CNS.
Test [17] concerns SF-295 CNS.
Test [18] deals with SF-539 CNS.
For test [19], the system named is UACC-257 melanoma.
Test [20] has as its system M14 melanoma.

Each structure is given as a SMILES string. The panel holds about 83,000 compounds, 20% with a hit somewhere; the sample as a whole holds those more often.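 Interpretation: 100, growth as untreated; towards 0, rising growth inhibition; 0, no net growth; 0 to -100, cell death. Compounds scoring below 10 were considered active.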 Values without a mark were called inactive. Activity calls are given as the source filed them.

Our source for the growth values is PubChem BioAssay (NCI).

As for `COc1cc(/C=C/C(=O)c2cnn(-c3cc(=O)[nH]c4ccc(Br)cc34)c2C)cc(OC)c1OC`, the growth in test [1] was -63.4% (active); in test [2] it was -28% (active); in test [3], 4.7% (active); in test [4], -9.41% (active); in test [5], -60.4% (active); in test [6], 25.7%. Further, the growth was -89.1% (active) in test [7]; 8.86% (active) in test [8]; -73% (active) in [9]; -80.7% (active) in test [10]; -83.4% (active) in [11]; -0.439% (active) in test [12]. Moreover, the growth in test [13] was -42.4% (active); in [14] it was -34.3% (active); in test [15] it was -76.2% (active); in test [16] it was -16.4% (active); in [17], -61.8% (active); in test [18], -78.8% (active). Besides, the figures for the growth in test [19] and in test [20] were -30.3% (active) and -49.8% (active), respectively.
For `C=CCSc1nnc(-c2ccc(-c3nc4ccccc4[nH]3)cc2)o1`, the growth in [1] is 89.9%; in [2], 95.5%; in [3], 97.7%; in test [4], 84.2%; in test [5], 87.1%; in test [6], 79.1%. The growth in test [7] was 70.4%; in [8], 73.5%; in test [9], 77.6%; in test [10] it was 82.6%; in [11] it was 77.1%; in [12] it was 46%. Besides, the growth is 77.4% in test [13]; 92.2% in [14]; 71.3% in test [15]; 87.4% in test [16]; 76.2% in test [17]; 82.2% in [18]. For the same compound, the figures for the growth in [19] and in test [20] were 88.2% and 73.5%, respectively.
As for `COc1nc(N)ncc1-c1ccc2ncnc(N3CCc4cc(F)c(Cl)cc43)c2c1`, the growth in test [1] is 34.2%; in test [2], -40.3% (active); in [3], 3.86% (active); in test [4], -54.4% (active); in [5], -21.5% (active); in test [6], -23.8% (active). In addition, the growth in [7] was 41.1%; in [8], 3.34% (active); in [9], -74.9% (active); in [10], -55.5% (active); in [11] it was 30.6%; in [12], 31.6%. The growth in [13] was 64.3%; in test [14], -22.7% (active); in test [15], -46.2% (active); in test [16], 54.2%; in test [17] it was 17.9%; in test [18] it was 1.76% (active). For the same compound, the growth in test [19] was 78.8%; in [20] it was 62.4%.
As for `CN1CCN(C(=O)CCN(C(=O)Oc2cc3c(c4ccccc24)[C@H](CCl)CN3C(=O)c2cc3cc(OCCCN4CCC4)ccc3[nH]2)[C@H]2CCSSC2)CC1`, the growth in test [1] was -73.3% (active); in test [2] it was -17.9% (active); in test [3], -48% (active); in [4] it was -77.4% (active); in [5], 2.93% (active); in [6], -32.1% (active). In addition, the growth in test [7] was -74.4% (active); in [8] it was -61.5% (active); in [9] it was -90.8% (active); in test [10], -80% (active); in test [11], -84.3% (active); in test [12], -42.9% (active). Also, the growth in test [13] was -86.8% (active); in test [14], -89.6% (active); in [15] it was -86.7% (active); in test [16], -50.4% (active); in test [17] it was -71% (active); in test [18] it was -94% (active). Also, the figures for the growth in [19] and in test [20] were -77.9% (active) and -62.5% (active), respectively.
As for `C=CC[n+]1cccc2c3ccccc3ccc21`, the growth was 27.4% in [1]; 58% in test [2]; 76.7% in [3]; 44.9% in test [4]; 23.2% in test [5]; 52.3% in test [6]. Besides, the growth in test [7] is 27.1%; in [8] it was 28.1%; in test [9], 66.2%; in test [10], 28.4%; in test [11], 58.4%; in [12], 27.8%. The growth in test [13] was 2.38% (active); in test [14], 77.6%; in test [15], 69.7%; in [16], 22.7%; in test [17], 21.4%; in [18] it was 66.6%. In addition, the figures for the growth in [19] and in test [20] were 20.9% and 65.9%, respectively.
As to `COC(=O)c1c(C(=O)OC)c2ccc3c4ccccc4ccc3n2c1C(=O)OC`, the growth in test [1] is 102%; in [2] it was 100%; in test [3] it was 101%; in test [4] it was 110%; in test [5], 111%; in test [6], 97.5%. Moreover, the growth was 100% in test [7]; 97.2% in test [8]; 100% in [9]; 115% in test [10]; 121% in test [11]; 117% in test [12]. The growth was 96% in [13]; 110% in test [14]; 74.9% in [15]; 103% in test [16]; 93.5% in test [17]; 99.3% in test [18]. Further, the figures for the growth in test [19] and in test [20] were 101% and 102%, respectively.
For `O=C(Cc1c(-c2ccccc2[N+](=O)[O-])n(-c2ncnc3c2c(-c2ccccc2)c(-c2ccccc2)n3Cc2ccccc2)[nH]c1=O)c1ccc(Cl)c(Cl)c1`, the growth is 9.58% (active) in [1]; 24.7% in test [2]; 42.7% in test [3]; 49.3% in [4]; 15.9% in test [5]; -3.98% (active) in [6]. Also, the growth in test [7] was -10.1% (active); in [8], 25.6%; in test [9], 36.2%; in test [10], 43.1%; in [11] it was 32.2%; in test [12], 12%. Also, the growth in test [13] is -12.6% (active); in [14], 33.5%; in test [15], 31.7%; in test [16] it was 30.9%; in [17], 3.25% (active); in test [18], 38.2%. In addition, the growth in test [19] is 11.5%; in [20], 14.6%.
For the compound `O=C(NNC(=S)NCCc1ccccc1)c1ccc(OCc2nc3ccc(Cl)cc3[nH]2)cc1`, the growth in [1] is 66.3%; in test [2] it was 97.7%; in test [3] it was 88.8%; in [4], 97.4%; in test [5], 82.3%; in test [6], 144%. Further, the growth was 78.7% in test [7]; 73.8% in test [8]; 79.1% in [9]; 131% in test [10]; 79.4% in [11]; 29.6% in [12]. Besides, the growth is 65.5% in [13]; 95.5% in test [14]; 93% in test [15]; 70.4% in test [16]; 61.4% in test [17]; 84.3% in [18]. Further, the growth in test [19] was 79.9%; in test [20], 93.9%.
